Data reported in PubChem BioAssay AID2530 (National Center for Advancing Translational Sciences (NCATS), 2010).
Inconclusive results are not listed. Entries that show only a call come without a potency. Active and inactive are the calls of the source. Calls follow the shape of the dose curve; as a rule, active = well fitted inhibition curve with a large enough effect; inconclusive = small, poorly fitted or top-dose-only effect; inactive = flat fitted curve, though single readings scatter.

Biological target: Luciferin 4-monooxygenase (Photuris pensylvanica) (UniProt Q27757)
Assay: Secondary Assay for Luciferase (Kinase-Glo TM) Inhibition Counterscreen
Conditions: Kinase-Glo luciferase enzyme, luminescence; series mostly up to 58.1 µM
Procedure, shortened: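 Kinase-Glo firefly-type luciferase with 10 uM ATP in 50 mM imidazole pH 7.2, 50 mM KCl, 7 mM MgCl2, 0.01% Tween 20, 0.05% BSA. Luminescence read after 8 min at ambient temperature, normalized to DMSO and 40 uM SIB 1757, then Hill-fitted.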
Potency is read from the fitted curve at half-maximal effect.

| SMILES | Potency |
| --- | --- |
| Cc1ccc(NS(=O)(=O)c2cc3c(cc2F)NC(=O)CC3)cc1C | inactive |
| O=C1NS(=O)(=O)c2ccccc21 | inactive |
| CSc1cc2c(s1)c1cnn(Cc3cccc(O)c3)c(=O)c1n2C | inactive |
| Cc1cc(O)c(-c2cc(O)c(C)cc2O)cc1O | inactive |
| Cc1ccc(-c2cc3c(nn2)-c2ccccc2C3=O)cc1 | 5.8 µM (active) |
| O=[N+]([O-])c1cc2oc3c(c2c(C=NCc2ccccc2)c1O)CCCC3 | inactive |
| CC(=O)Nc1ccc(S(=O)(=O)Nc2ccc(C)c(C)c2)cc1 | inactive |
| O=C1c2ccccc2C(=O)C1c1ccnc2ccccc12 | inactive |
| O=C(Nc1ccc2c(c1)OCCO2)c1ccccn1 | 18.3 µM (active) |
| O=C1c2ccccc2C(=O)N1Cc1ccncc1 | inactive |
| O=C1c2ccccc2C(=O)N1c1cccc2cccnc12 | inactive |
| Cc1cc(N2C(=O)c3ccccc3C2=O)n[nH]1 | inactive |
| O=C(c1ccccc1)n1c(=S)nc2ccccn21 | 5.17 µM (active) |
| Cc1ccc(NS(=O)(=O)c2ccc3c(c2)CCC(=O)N3)cc1 | inactive |
| Cn1c2cc(S(C)=O)sc2c2cnn(Cc3cccc(O)c3)c(=O)c21 (centres undefined) | inactive |
| COc1ccc(C(=O)N=c2nc3ccccn3s2)cc1 | 5.8 µM (active) |
| Cc1ccc(NS(=O)(=O)c2ccc3c(ccn3C)c2)cc1C | inactive |
| Cc1ccc(NS(=O)(=O)c2ccc3c(c2)N(C)CCO3)cc1C | inactive |
| CC(=O)N(C1=C(Cl)C(=O)c2ccccc2C1=O)C1CCCCC1 | inactive |
| Cc1ccc(N2C(=O)c3ccccc3C2O)nc1 (centres undefined) | 6.51 µM (active) |

| SMILES | Potency |
| --- | --- |
| COC(=O)CSC1=NS(=O)(=O)c2ccccc21 | inactive |
| Oc1ccc(O)c2c1C1c3ccccc3C2c2ccccc21 | inactive |
| O=C1c2ccccc2C(=O)N1c1ccc(O)cc1 | inactive |
| COc1ccc2[nH]c3c4c(ccc3c2c1)C(=O)C=CC4=O | inactive |
| Cc1ccsc1C(=O)Nc1nc2ccccc2[nH]1 | 16.3 µM (active) |
| Cc1ccc(NS(=O)(=O)c2ccc3c(c2)CC(=O)N3C)cc1C | inactive |
| COc1cc(F)c(S(=O)(=O)N2CCCN(S(=O)(=O)c3cccc(N)c3)CC2)c(F)c1 | inactive |
| Cc1sc2nc(CN3CCN(c4ccc(O)cc4)CC3)[nH]c(=O)c2c1C | inactive |
| O=S(=O)(Nc1ccc(O)c(NS(=O)(=O)c2ccccc2)c1)c1ccccc1 | inactive |
| COc1ccc(S(=O)(=O)Nc2ccc(C)c(C)c2)cc1 | inactive |
| O=C(/C=C/c1ccc2c(c1)OCO2)c1ccccn1 | 5.8 µM (active) |
| Cc1ccc(NS(=O)(=O)c2ccc(F)cc2)cc1C | inactive |
| Cc1ccccc1N=CC1=C(O)c2ccccc2C1=O | 11.6 µM (active) |
| COc1ccc(N2C(=O)c3ccccc3C2=O)cc1 | inactive |
| Cc1occc1C(=O)O/N=C(\N)c1ccccc1 | 6.51 µM (active) |
| CC(=O)Nc1cccc(S(=O)(=O)Nc2ccc(C)c(C)c2)c1 | inactive |
| O=C1c2ccccc2C(=O)N1c1ccc2ccccc2n1 | inactive |
| O=C1c2ccccc2C(=O)N1Cc1cccnc1 | inactive |
| O=C1c2ccccc2C(=O)N1c1cc(=O)c2ccccc2[nH]1 | inactive |
